# Compound activity deposited in PubChem BioAssay by National Center for Advancing Translational Sciences (NCATS).
# Most compounds without a hit are left out; they make up all but 19% or so of the library.
# TDP1 cell noCPT = qHTS for Inhibitors of human tyrosyl-DNA phosphodiesterase 1 (TDP1): qHTS in cells in absence of CPT. DT40 Tdp1-/- hTDP1 cells, no CPT, ATP luminescence, 48 h. 420,000 compounds, 15% hits. Potency, µM (doses to about 46.2 µM), for inactives: top-dose activity change, negative = growth inhibition, usual class: inhibitors; note: potency is the fitted concentration of half-maximal effect; nearly all actives have a fitted effect of over 55% in size
#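 Seeded 400 DT40-hTDP1 cells/well (vehicle DMSO, no 20 nM CPT); pinned compounds; ≥48 hr at 37 °C; CellTiter-Glo luminescence as viability measure.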
# HT1080NT lethal = kills 2HG-producing HT-1080-NT fibrosarcoma cells; HT-1080-NT fibrosarcoma viability, CellTiter-Glo ATP luminescence, 48 h; Potency, µM (doses to about 46.1 µM), without a hit: top-dose activity, negative = less viability, actives largely listed as cytotoxic; 360,000 compounds, 1.6% hits;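 note: NT is the 2HG producing partner of a matched IDH1 knockdown line; potency is the fitted concentration of half-maximal effect; 0% = DMSO-treated cells and -100% = media-only wells without cells; nearly all actives have a fitted effect of over 55% in size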
#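 Fibrosarcoma NT cells, 750 per well in 5% FBS RPMI, were exposed to compound for 48 hours. Viability: CellTiter-Glo luminescence.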
# ELG1 DNA repair = ELG1-dependent DNA repair inhibition; HEK293T ELG1-luciferase reporter, luminescence, 16 h; DNA damage induced by 5-fluorouridine; Potency, µM (doses to about 46.1 µM), for inactives: top-dose activity change, negative = inhibition, actives largely listed as inhibitors; 330,000 compounds, 2.3% hits; AID 504467; note: potency is the fitted concentration of half-maximal effect; nearly all actives have a fitted effect of over 55% in size
#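 5-Fluorouridine DNA damage + compound/DMSO, 2,000 cells/well, 16 h, 37 °C/5% CO2. ONE-Glo, 30 min RT, luminescence. Readout = decrease in reporter signal.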
# HT1080 IDH1KD tx = HT-1080 IDH1 knockdown cell toxicity (counter line); 360,000 compounds, 2% hits; HT-1080 IDH1 knockdown viability, ATP luminescence, 48 h; Potency, µM (titrated, usually from 46.1 µM), for the others: top-dose activity, negative = toxicity, hits mostly cytotoxic;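 note: potency is the fitted concentration of half-maximal effect; 0% = DMSO wells and -100% = cell-free medium wells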
#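 Knockdown cells (IDH1KD HT-1080) received compounds 2 h after plating at 750 cells/well and were kept 48 h at 37 °C in 5% FBS RPMI. A CellTiter-Glo luminescence read gave % activity for curve fitting.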
# IL1B secr inh = blocks inflammasome-driven IL-1 beta release | THP-1 LPS/ATP IL-1B secretion, AlphaLISA, 16 h; stronger effect = lower value | activity change, % at 57.5 µM | 360,000 compounds, 4.7% hits | AID 743279; in the data active = activity change below about -50%; inconclusive = mostly about -30% to -49%
#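 Secreted IL-1B measured by AlphaLISA bead assay after 16 h compound exposure of THP-1 cells; compounds (final up to 57.5 uM) added 1 h before LPS (250 ng/mL) and ATP (1.25 mM) stimulation; lower signal means less secretion.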
# TDP1 cell CPT = DT40-hTDP1 cell growth loss with CPT | chicken DT40 Tdp1-/-;hTDP1 cells + 20 nM CPT, ATP luminescence, 48 h | Potency, µM (highest dose often 46.2 µM), without a hit: at the highest dose activity change, negative = growth inhibition, hits mostly inhibitors | 420,000 compounds, 12% hits; note: potency is the fitted concentration of half-maximal effect; nearly all actives have a fitted effect of over 55% in size
#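 Cell growth measured by CellTiter-Glo luminescence after a minimum 48 h, 37 C compound exposure with 20 nM CPT in Tdp1-knockout DT40 cells stably expressing hTDP1, seeded 400/well; qHTS titration format.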
# Active calls of the source: *; i = inactive; u = inconclusive; x = no result shown; [ ] = dose if it differs, or a comment. Unless noted, calls come from the whole dose curve; as a rule, active = well fitted curve in the direction sought with a large enough effect; inconclusive = small, poorly fitted or top-dose-only effect, or another doubt; inactive = no such curve, though single readings can be large; an effect the other way counts as inactive or inconclusive. Unless noted, % is set by controls: 0 for no effect and ±100 for the full control effect.
SMILES,TDP1 cell noCPT,HT1080NT lethal,ELG1 DNA repair,HT1080 IDH1KD tx,IL1B secr inh,TDP1 cell CPT
COc1ccccc1CNC(=O)c1c(-c2ccccc2)nn(-c2ccccc2)c1C,15µM*,-6%,u,5%,u,u
Cc1cc(C(=O)Nc2ccc(Cl)cc2)c(C)n1-c1ccccc1,-25%,u,u,u,-91*,0%
Nc1nonc1-c1nc2ccccc2n1Cc1ccc(Cl)cc1,-18%,-2%,11%,7%,6,10%
O=c1[nH]c(COc2ccc(Cl)cc2Cl)nc2ccccc12,4%,-1%,u,9%,-13,-15%
CCn1cc(C(=O)O)c(=O)c2cnc(N3CCN(C(=S)Nc4ccccc4C(F)(F)F)CC3)nc21,29µM*,2%,15µM*,15%,-10,-30%
c1ccc(-n2nnnc2NCCCN2CCOCC2)cc1,7%,9%,3%,5%,-4,-2%
O=C(C[C@H]1C/C=C\CC[C@H](Cc2ccc(F)cc2)C(=O)OC[C@H]2CCCN2C1=O)N[C@H](CO)Cc1ccccc1,21µM*,2%,23µM*,8%,-3,23µM*
Cc1oc(-c2ccccc2F)nc1CN1CCC(C(=O)NC2CCCCCCC2)CC1,23µM*,7%,5%,10%,-16,u
CCOC(=O)N1CCN(C(c2ccnc3ccccc23)c2nnnn2-c2ccc3c(c2)OCCO3)CC1 (stereo unspecified),16µM*,u,x,u,24,u
CNC(=O)COC(=O)C1CCN(S(=O)(=O)c2ccc3c(c2)OCCO3)CC1,-3%,10%,0%,-2%,14,0%
CCN(CC)c1nc(C)nc2c1cnn2CCc1ccccc1,15µM*,-2%,u,-16%,u,u
O=C(Nc1ccc(Cl)c(Cl)c1)N1CCC(c2ccccc2)C1 (stereo unspecified),21µM*,x,x,x,x,u
C=CCOc1ccc(C(=O)/C=C2/C(=O)Nc3ccccc32)cc1,13µM*,u,-4%,u,-92*,16µM*
CSCCC(NC(=O)c1ccc(Cl)cc1Cl)C(=O)N1CCCCCCC1 (stereo unspecified),23µM*,-8%,-4%,-5%,-7,u
CCOc1ccccc1NC(=O)C1CCN(S(=O)(=O)Cc2ccccc2)CC1,-22%,x,x,x,x,5%
COc1ccc(CNC(=O)c2cc(-c3ccc(OC)c(OC)c3)nc3n[nH]c(-c4ccc(C)cc4)c23)cc1,5.2µM*,x,x,x,x,5.8µM*
COc1cc2c(cc1OC)CC(=O)NC=C2,-4%,8%,u,3%,2,7%
Cc1ccc(-c2csc(N(CCO)CCCn3c(C(F)(F)F)nc4cc(C(F)(F)F)ccc43)n2)cc1,u,-11%,28%,-26%,25,u
COc1cccc(C(NC(C)=O)c2ccc3cccnc3c2O)c1 (stereo unspecified),0.92µM*,-9%,u,u,203,0.73µM*
O=C1/C(=C/c2ccc(O)cc2)CCc2ccc([N+](=O)[O-])cc21,16µM*,11%,u,7%,u,u
COc1ccc(CNC(=O)CN(Cc2ccccc2)C(=O)CCC(=O)Nc2ccccn2)cc1,-25%,11%,-14%,3%,2,-3%
COC(C(=O)Nc1ccc(S(=O)(=O)N2CCCCC2)cc1)c1ccccc1 (stereo unspecified),-22%,-16%,-24%,-7%,-11,u
CCOc1ccc(-c2c(=O)n(OCc3ccc([N+](=O)[O-])cc3)c3ccccc3[n+]2[O-])c(OCC)c1,u,27%,x,16%,19,u
C=C(C)CSc1nc2sc3c(c2c(=O)n1Cc1ccccc1)CC(C)(CC)OC3 (stereo unspecified),12µM*,x,x,x,x,u
CCOCCn1c(N2CCN(c3ccc(OC)cc3)CC2)nc2c1c(=O)n(C)c(=O)n2C,u,2%,u,9%,-12,u
SMILES,TDP1 cell noCPT,HT1080NT lethal,ELG1 DNA repair,HT1080 IDH1KD tx,IL1B secr inh,TDP1 cell CPT
O=C(Nc1ccc(NC(=S)NC(=O)c2ccccc2Cl)cc1)c1cccc(Cl)c1,16µM*,-23%,x,u,-20,18µM*
Cc1ccc(NC(=O)CN2C(=O)NC3(CCc4ccccc43)C2=O)cc1Cl (stereo unspecified),26µM*,-26%,-1%,-4%[9.24 µM],1,-25%
Cc1ccc(NC(=O)CSCC(=O)Nc2cc(C(F)(F)F)ccc2N2CCOCC2)cc1,21µM*,-8%,-13%,-27%,-5,18µM*
Oc1ccccc1-c1nc2c3ccccc3c3ccccc3c2[nH]1,18µM*,u,0%,u,29,21µM*
Cc1cccc(C(O)(C(=O)NNc2ccc3ccccc3n2)c2cccc(C)c2)c1,6.5µM*,u,-2%,u,22,6.5µM*
Cc1c(-c2nnc(SCC(=O)Nc3ccc(Cl)cc3)o2)nnn1-c1ccc(F)cc1,-30%,x,x,x,x,u
COC(=O)C1[C@H]2SC(C)(C)C(C(=O)OC)N2C(=O)N1Cc1ccccc1 (stereo partly specified),-2%,x,x,x,x,-7%
CCCn1c(SCC(=O)NC)nc2sc3c(c2c1=O)CCC3,-14%,10%,u,-11%,39,-4%
COc1cc(NC(=O)C2CCCN(S(=O)(=O)c3ccc4c(c3)oc(=O)n4C)C2)c(C(=O)O)cc1OC (stereo unspecified),-3%,x,x,x,x,1%
O=[N+]([O-])c1ccccc1S(=O)(=O)Oc1ccccc1/C=N/n1cnnc1,16µM*,-19%,-8%,-6%,20,u
Cc1ccc2nc(N(CCN(C)C)C(=O)c3cc(Cl)sc3Cl)sc2c1,-17%,27%,u,0%,-15,-28%
N/C(=N\OC(=O)c1ccc2ccccc2c1)c1ccccc1Cl,13%,u,u,u,0,-5%
Cc1ccc(CSC2=Nc3ccccc3C3=NC(CC(=O)NCc4ccco4)C(=O)N23)cc1 (stereo unspecified),-14%,7%,u,0%,2,-14%
